Data taken from PubChem BioAssay (NCATS).
Inconclusive results are not listed. Entries that show only a call come without a potency. Active and inactive are the calls of the source. The call rests on the fitted dose curve; in most records, active means well fitted activation curve with a large enough effect; inconclusive means small, poorly fitted or top-dose-only effect, or effect the other way; inactive means flat fitted curve, though single readings scatter.

Assay: Cellular Toxicity (caspase-3) NIH 3T3 (AID 666);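 further: caspase signal read after 16 h compound exposure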
Details: NIH 3T3 caspase-3 activation, apoptosis/toxicity, 0% DMSO, 100% is 100 µM tamoxifen; series mostly up to 92.2 µM
In short: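 Activity: caspase-3/7 induction, NIH 3T3 cells, 16 hr treatment at 37°C, luminescent Caspase-Glo detection; AC50 via Hill equation.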

| Structure (SMILES) | outcome |
| --- | --- |
| C=CC1CO1 (configuration not stated) | inactive |
| COc1cc(-c2ccc(N=C=O)c(OC)c2)ccc1N=C=O | inactive |
| CCOC(=O)C1OC1c1ccccc1 (configuration not stated) | inactive |
| COc1ccc(C(=O)Nc2ccccc2)cc1[N+](=O)[O-] | inactive |

Assay: Cellular Toxicity (caspase-3) Renal Proximal Tubule (AID 667);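 further: cells exposed to compound for 16 hours at 37 °C before detection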
Details: renal proximal tubule cells, primary cells freshly taken from rat; Potency: caspase-3 activation; series mostly up to 91.7 µM
In short: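 Primary rat proximal tubule cells, 1000/well, 5 h plating at 37 °C, then compound 16 h at 37 °C. Caspase-Glo 3/7 reagent, 1 h RT, luminescence. Normalized to DMSO (basal) and 10 uM staurosporine (100%); Hill-fit AC50.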

| Structure (SMILES) | Potency |
| --- | --- |
| CCCCCCc1ccc(-c2ccc(C#N)cc2)cc1 | inactive |
| Nc1cnn([C@@H]2O[C@H](CO)[C@@H](O)[C@H]2O)c(=O)n1 | inactive |
| CCCCCCCCOc1ccc(C(=O)O)cc1 | inactive |
| Oc1c(Cl)cc(Cl)c(Cl)c1Cl | inactive |
| CC(C)OCC1CO1 (configuration not stated) | inactive |
| C/C(Cl)=C/CCl | inactive |
| CCCCNCC | inactive |
| O=c1[nH]ncc2ccccc12 | inactive |
| c1ccc(COCc2ccccc2)cc1 | inactive |
| O=[N+]([O-])c1cccc(I)c1 | inactive |
| Nc1ccc2c(c1)C(=O)c1ccccc1C2=O | inactive |
| c1ccc2c(c1)ccc1ccccc12 | inactive |
| Nc1ccc(N=Nc2ccccc2)c(N)c1 | inactive |
| Cc1ccc(C(=O)O)cc1[N+](=O)[O-] | inactive |
| COc1ccc([N+](=O)[O-])cc1N | inactive |
| OCC(CO)(CBr)CBr | inactive |
| Nc1cc(C(=O)O)c(O)c(S(=O)(=O)O)c1 | inactive |
| Oc1ccc2c(c1)OCO2 | inactive |
| c1ccncc1 | inactive |

| Structure (SMILES) | Potency |
| --- | --- |
| CC(=O)OC1CC(C)OC(C)O1 (configuration not stated) | inactive |
| O=C(OCc1ccccc1)c1ccccc1O | inactive |
| C/C=C/C=C/C=O | inactive |
| CCN(CC)c1ccc2c(C)cc(=O)oc2c1 | inactive |
| c1c[nH]cn1 | inactive |
| c1ccc(SCCSc2ccccc2)cc1 | inactive |
| O=C(O)/C=C/c1ccc(/C=C/C(=O)O)cc1 | inactive |
| CCCCOC(=O)COc1ccc(Cl)cc1Cl | inactive |
| CC(=O)OC(C(=O)c1ccccc1)c1ccccc1 (configuration not stated) | inactive |
| CCCCCCN | inactive |
| CC(=O)Nc1cccc(C)c1 | inactive |
| CCC(Cl)CC(Cl)C(Cl)C(Cl)C(Cl)C(C)Cl (configuration not stated) | inactive |
| COc1ccc(C)cc1N | inactive |
| CCc1ccc(C(c2ccc(CC)cc2)C(Cl)Cl)cc1 | inactive |
| O=[N+]([O-])c1ccccc1Nc1ccccc1 | inactive |
| C=CC1CO1 (configuration not stated) | inactive |
| COc1cc(-c2ccc(N=C=O)c(OC)c2)ccc1N=C=O | inactive |
| CCOC(=O)C1OC1c1ccccc1 (configuration not stated) | inactive |
| COc1ccc(C(=O)Nc2ccccc2)cc1[N+](=O)[O-] | inactive |
